Out of some 38,000 compounds screened, about 1,200 (3.2%) showed an effect of 50% or more. The median lay at about -58%. This is one part of a sample in which strong results are shown more often than they occur.

This experiment relates to Plasmodium falciparum. The experiment in a line: Calibr Malaria Delayed Death Assay SOP. The experiment is classed as functional, organism-based. The settings on record: concentration 4.99e-06 (unit not given; other assays of the set use mol/L). Details: scale not given: in the data most compounds retested in dose-response had high values.
In the case of `Cc1cc(C(=O)N2CCNC(=O)C2)c(C)n1Cc1ccccn1`, the “Percent Effect” value stood at -70.27%. With `CN(CCCc1cc(-c2ccc(F)cc2)n[nH]1)C(=O)CCn1cncn1` the figure was -232.6%; with `O=S(=O)(CC1CCCCO1)Nc1c(F)cccc1-n1cccn1` (stereo not drawn), -6.246%; with `Cc1cc(N2CCC(O)CC2)nc(C)n1`, -73.43%. Consider `Cc1nc(NCc2coc(-c3ccccc3)n2)cc(C2CCNCC2)n1`, for which the “Percent Effect” value is recorded as -7.041%. The result for `COc1cccc(-c2n[nH]cc2CNC2CCCN(C)C2)c1` (stereo not drawn) reads -88.31%; that for `CC(C)N1CCC2(CC1)CC(NCc1ccccn1)c1ccccc1O2.O=C(O)C(F)(F)F.O=C(O)C(F)(F)F.O=C(O)C(F)(F)F` (stereo not drawn), 70.65%. `O=C(O)C(F)(F)F.O=C(O)C(F)(F)F.c1cnc(NC[C@H]2OC[C@@H]3CCN(Cc4ccsc4)C[C@@H]32)nc1`: the “Percent Effect” value is given as -30.65%. Turning to `O=C(O)c1coc(COc2cccc3cnccc23)n1`, the “Percent Effect” value is reported as -75.43%. In the case of `CCc1ccccc1OCCN1C[C@@H](NS(C)(=O)=O)[C@H](C(C)C)C1`, the “Percent Effect” value is listed as 45.03%. `CCC(C)NC(=O)c1cccc(CNCc2csc(C(C)C)n2)c1` (stereo not drawn): the “Percent Effect” value was 46.44%.

In the case of `CSCc1cc(F)ccc1CNCc1cccc(O)c1`, the “Percent Effect” value was 72.86%. With `O=C(O)C(F)(F)F.O=C(O)C(F)(F)F.O=C(O)C(F)(F)F.c1cc(CN2CCCC23CCCN(Cc2ccoc2)C3)ccn1` (stereo not drawn) the figure was -115.9%; with `CC(=O)N1CCC(Oc2ccc(Cl)cc2C(=O)N2CCCO2)CC1`, -31.72%. The result for `CNS(=O)(=O)c1cccc(C(C)NCc2cccc(OC)c2)c1` (stereo not drawn) reads -0.2291%. With `COC(=O)CCC(=O)NCc1cccnc1N1CCc2ccccc2C1`, the “Percent Effect” value was 58.06%. For `O=C1CCCN1CCC1CCN(C2CCC3(CCNCC3)CC2)CC1`, the “Percent Effect” value is -113.8%. For the compound `CS(=O)(=O)C1(CNCc2cccc(-n3cccn3)c2)CCOCC1`, the “Percent Effect” value is listed as -93.15%. Regarding `COc1nccc(N2CC[C@@H](N3CCC(O)CC3)[C@H](O)C2)c1C#N`, the “Percent Effect” value is reported as -80.42%. Consider `Cc1c(C(=O)NCC(C)(C)S(C)(=O)=O)cccc1-c1ccccn1`, for which the “Percent Effect” value was -72.33%. For `COc1ncnc2c1CCN(Cc1cccs1)CC2.O=C(O)C(F)(F)F`, the “Percent Effect” value was -104.3%.

Regarding `OC(CNC1CCOCC1)c1cccc(OCc2ccccc2)c1` (stereo not drawn), the “Percent Effect” value is recorded as 51.28%. Take `c1cc(-c2c[nH]nc2C2CCCCC2)nc(N2CCCCCC2)n1`: the “Percent Effect” value was -3.373%. With `c1ccc2c(c1)CCN(c1nc(-c3ccncc3)nc3c1CCNC3)C2` the figure was 59.82%; with `O=C(NCC1CC1)c1nnc2ccc(Cl)cc2n1`, 9.063%; with `CCc1nc(CN2CCCC2C(=O)NC)cs1` (stereo not drawn), -71.78%. On to `CSCC(=O)N1CCOC(c2nc(C(C)(C)C)n[nH]2)C1` (stereo not drawn), for which the “Percent Effect” value is reported as -128.5%. With `COCCN(C(=O)c1c[nH]c2ncccc12)C1CCCC1` the figure was -27.67%; with `CC(CN1CCOCC1)NC(=O)NCCc1ccc(Cl)s1` (stereo not drawn), -56.29%; with `Cc1ccc([C@]2(O)CC[C@H]3CN(Cc4cccc(F)c4F)C[C@H]32)nc1.O=C(O)CC(O)(CC(=O)O)C(=O)O`, 43.22%. As for `O=C(Cc1ccc(F)cc1)NCC1CCN(Cc2ccsc2)CC1`, the “Percent Effect” value is recorded as 35.08%. On to `Cc1noc(Cl)c1CCC(=O)N1CCN(c2ccccc2)CC1`, for which the “Percent Effect” value was found to be 51.57%. As to `CC(C)Nc1ncnc2c1CCN(C(=O)c1ccccc1F)CC2.O=C(O)C(F)(F)F`, the “Percent Effect” value amounted to -96.03%.

In the case of `NCc1ccc(Oc2cccc(Cl)c2Cl)cc1`, the “Percent Effect” value was 19%. Turning to `CN1CCN(c2ccccc2NC(=O)c2ccco2)CC1`, the “Percent Effect” value is 31.7%. As for `CCN(CCO)Cc1ccc(Br)c2cccnc12`, the “Percent Effect” value was 54.32%. For the compound `CN1CCNC(=O)C12CCN(Cc1ccco1)CC2.O=C(O)C(F)(F)F.O=C(O)C(F)(F)F`, the “Percent Effect” value is listed as -34.77%. The result for `CCN(CC)Cc1ccccc1NC(=O)N(C)Cc1ccc(OC)cc1` reads 39.65%; that for `CCc1c(C)sc2ncnc(N3CC[C@@H](N4CCOCC4)[C@H](O)C3)c12`, -5.608%; that for `CN(CCC(N)=O)Cc1cc(Br)cs1`, -77.34%. Consider `COc1cc(Cl)c(CN2CCC(C(N)=O)C2)cc1Cl` (stereo not drawn), for which the “Percent Effect” value was 3.59%. For the compound `CCc1c(C)nc2ccccc2c1N1CCC(C(=O)NC)CC1`, the “Percent Effect” value is listed as 51%. As to `Cc1ccc(C)c(OCCN(C)C(=O)CCc2cn[nH]c2)c1`, the “Percent Effect” value is on record as -90.4%. As for `NC(=O)CN1CCC(OCc2ccc(Cl)c(Cl)c2)CC1`, the “Percent Effect” value is on record as 33.26%.

In the case of `O=C(c1ccsc1)N1CCC2(CC1)CCN(S(=O)(=O)C1CC1)CC2`, the “Percent Effect” value is listed as 5.88%. The result for `CO[C@@H]1CCN(Cc2nccs2)C[C@@H]1Cc1ccccc1.O=C(O)C(F)(F)F` reads -15.24%.

In the case of `CN1CCN(C(=O)c2cc3sccc3n2Cc2ccccc2F)CC1`, the “Percent Effect” value is listed as 29.89%. As to `Cn1ccnc1CN1CC2(CCN(Cc3ccncc3)C2)C1`, the “Percent Effect” value is recorded as -45.53%.

Turning to `CC(C)N1CCCC(C(=O)NCCc2csc(-c3ccncc3)n2)C1` (stereo not drawn), the “Percent Effect” value is recorded as -80.76%. For `CCOc1ccc(Br)cc1-c1cc(N)[nH]n1.Cl`, the “Percent Effect” value was determined as -27.86%. Turning to `c1ccc(CN2CCC(NCCc3ccc4c(c3)CCO4)CC2)nc1`, the “Percent Effect” value is recorded as 34.15%. Turning to `Cc1sc2nc(CCN)nc(N3CCC(N4CCCC4)CC3)c2c1C`, the “Percent Effect” value was found to be 84.16%. `COCCCn1c(CN2CCCCO2)cnc1S(=O)(=O)C1CCCC1`: the “Percent Effect” value is reported as -131.1%. The result for `COCC(=O)NCC[C@H]1CC(C)(C)Oc2ccccc21` reads -148.4%; that for `O=C(COCCOc1ccccc1)NC1CCN(c2ccccn2)CC1`, -45.63%. With `COCC1c2nnn(C)c2CCN1C(=O)Cc1ccccn1` (stereo not drawn) the figure was -28.75%; with `O=C(Cn1ccc2ccc(Br)cc21)NC[C@@H]1CCCN2CCCC[C@H]12`, 78.77%; with `O=C(O)c1ccc(CNC(=O)C2CCN(C(=O)C3CCC3)CC2)s1`, -58.95%. As for `O=C(O)C(F)(F)F.O=C(O)C(F)(F)F.c1cnc(N2CCC3(CCN(CC4CCCC4)CC3)C2)nc1`, the “Percent Effect” value is 42.2%. `CSCC(=O)N1CCOC(c2nc(C(C)C)n[nH]2)C1` (stereo not drawn): the “Percent Effect” value is recorded as -97.79%. Regarding `Cc1cccc(C(C(=O)NCC2(O)CCCCC2)N(C)C)c1` (stereo not drawn), the “Percent Effect” value was -49.85%.

As for `CCOc1ccc(C(C)Nc2ncnc3c2CCNC3)cc1OCC` (stereo not drawn), the “Percent Effect” value is 46.78%.

Consider `O=C(O)C(F)(F)F.O=C(O)[C@]12CCCN(Cc3ccsc3)C[C@H]1CN(c1ncccn1)C2`, for which the “Percent Effect” value was -238.9%. Regarding `CC(=O)c1ccc(-n2c(C)cn(CCS(C)(=O)=O)c2=O)cc1`, the “Percent Effect” value came out at 3.074%.

As for `CCc1nc(CN2CCCN(C(=O)c3ccco3)CC2)cs1`, the “Percent Effect” value is -4.304%. On to `N#Cc1cccc(CN2CC[C@@H]3CN(c4ncccn4)CCO[C@@H]3C2)c1.O=C(O)C(F)(F)F`, for which the “Percent Effect” value was -75.88%. Consider `COc1ccc(NC(=O)c2cc3c([nH]c2=O)CCCC3=O)c(OC)c1`, for which the “Percent Effect” value is -49.85%. `CN(Cc1cn(C2CCNCC2)nn1)CC1CCCO1` (stereo not drawn): the “Percent Effect” value is -84.49%.
